# Test results from PubChem BioAssay AID1159580 (chemical genetic matrix, 2015).
# The whole screen tested about 5,500 compounds, of which about 2,000 (36%) were called active. Not shown: some 18% with an inconclusive outcome. Some of the results follow. A number with no mark means an inactive call. Rule as the data show it: active = normalized growth mostly below about 0.91 (no sharp cut-off); inconclusive = no clear call, values can overlap the other calls; inactive = mostly above about 0.92.
# Assay: chemical genetic growth profiling, strain panel (AID 1159580);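 also: tested at 20 µM; growth read once vehicle control cultures reached saturation at 30 °C; 1 = growth at the plate median or of vehicle wells; lower values mean less growth of the strain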
# Details: S. cerevisiae deletion strains, growth OD
compound,measurement,setting,value
CN(CCC(N)CC(=O)N[C@H]1C=CC(n2ccc(N)nc2=O)O[C@@H]1C(=O)O)C(=N)N (stereo not given in full),normalized growth,"locus YAL021C, strain ccr4, active compounds read low",0.406 (active)
same,normalized growth,"locus YAL026C, strain drs2, active compounds read low",0.953
same,normalized growth,"locus YAL030W, strain snc1, active compounds read low",0.93
same,normalized growth,"locus YBL061C, strain skt5, active compounds read low",0.938
same,normalized growth,"locus YBR009C, strain hhf1, active compounds read low",0.895 (active)
same,normalized growth,"locus YBR023C, strain chs3, active compounds read low",0.944
same,normalized growth,"locus YBR171W, strain sec66, active compounds read low",0.963
same,normalized growth,"locus YBR231C, strain swc5, active compounds read low",0.976
same,normalized growth,"locus YBR279W, strain paf1, active compounds read low",0.916 (active)
same,normalized growth,"locus YCL011C, strain gbp2, active compounds read low",0.935
same,normalized growth,"locus YCL016C, strain dcc1, active compounds read low",0.947
same,normalized growth,"locus YCL061C, strain MRC1, active compounds read low",0.899 (active)
same,normalized growth,"locus YCL069W, strain vba3, active compounds read low",0.942
same,normalized growth,"locus YCR088W, strain abp1, active compounds read low",0.962
same,normalized growth,"locus YDL005C, strain med2, active compounds read low",0.111 (active)
same,normalized growth,"locus YDL040C, strain nat1, active compounds read low",0.983
same,normalized growth,"locus YDR001C, strain nth1, active compounds read low",0.965
same,normalized growth,"locus YDR069C, strain doa4, active compounds read low",0.494 (active)
same,normalized growth,"locus YDR137W, strain rgp1, active compounds read low",0.852
same,normalized growth,"locus YDR159W, strain sac3, active compounds read low",0.659 (active)
same,normalized growth,"locus YDR195W, strain ref2",0.603 (active)
same,normalized growth,"locus YDR297W, strain sur2, active compounds read low",0.941
same,normalized growth,"locus YDR334W, strain swr1, active compounds read low",0.917
same,normalized growth,"locus YDR335W, strain msn5, active compounds read low",0.626 (active)
same,normalized growth,"locus YDR392W, strain spt3, active compounds read low",0.262 (active)
same,normalized growth,"locus YEL003W, strain gim4, active compounds read low",0.919
same,normalized growth,"locus YEL037C, strain rad23, active compounds read low",0.963
same,normalized growth,"locus YEL061C, strain CIN8 (second series), active compounds read low",0.952
same,normalized growth,"locus YER015W, strain faa2, active compounds read low",0.917 (active)
same,normalized growth,"locus YER016W, strain bim1, active compounds read low",0.976
same,normalized growth,"locus YER111C, strain swi4, active compounds read low",0.793 (active)
same,normalized growth,"locus YER155C, strain BEM2 (second series), active compounds read low",0.826 (active)
same,normalized growth,"locus YFR010W, strain ubp6, active compounds read low",0.725 (active)
same,normalized growth,"locus YGL167C, strain pmr1, active compounds read low",0.998
same,normalized growth,"locus YGL173C, strain kem1, active compounds read low",0.124 (active)
same,normalized growth,"locus YGL227W, strain vid30, active compounds read low",0.98
same,normalized growth,"locus YGL240W, strain doc1, active compounds read low",0.31 (active)
same,normalized growth,"locus YGL253W, strain hxk2, active compounds read low",0.942
same,normalized growth,"locus YHR013C, strain ard1, active compounds read low",0.929
same,normalized growth,"locus YHR027C, strain rpn1, active compounds read low",0.814 (active)
same,normalized growth,"locus YHR030C, strain SLT2, active compounds read low",0.9
same,normalized growth,"locus YHR079C, strain IRE1, active compounds read low",0.924
same,normalized growth,"locus YHR142W, strain chs7, active compounds read low",0.846 (active)
same,normalized growth,"locus YJL092W, strain hpr5, active compounds read low",0.913 (active)
same,normalized growth,"locus YJL095W, strain BCK1 (second series), active compounds read low",0.891 (active)
same,normalized growth,"locus YJL095W, strain BCK1, active compounds read low",0.934
same,normalized growth,"locus YJL115W, strain asf1, active compounds read low",0.725 (active)
same,normalized growth,"locus YJL129C, strain trk1, active compounds read low",0.637 (active)
same,normalized growth,"locus YJL154C, strain vps35, active compounds read low",0.898 (active)
same,normalized growth,"locus YJL164C, strain tpk1, active compounds read low",0.888 (active)
same,normalized growth,"locus YJL166W, strain qcr8, active compounds read low",0.891 (active)
same,normalized growth,"locus YJL187C, strain SWE1, active compounds read low",0.872 (active)
same,normalized growth,"locus YJR066W, strain TOR1, active compounds read low",0.814 (active)
same,normalized growth,"locus YKL160W, strain elf1, active compounds read low",0.887 (active)
same,normalized growth,"locus YKR026C, strain gcn3, active compounds read low",0.965
same,normalized growth,"locus YKR091W, strain srl3, active compounds read low",0.986
same,normalized growth,"locus YLL001W, strain dnm1, active compounds read low",0.923
same,normalized growth,"locus YLL026W, active compounds read low",0.934
same,normalized growth,"locus YLL041C, strain sdh2, active compounds read low",0.946
same,normalized growth,"locus YLR027C, strain aat2, active compounds read low",0.872 (active)
same,normalized growth,"locus YLR113W, strain HOG1, active compounds read low",0.958
same,normalized growth,"locus YLR221C, strain rsa3, active compounds read low",0.871 (active)
same,normalized growth,"locus YLR258W, strain gsy2, active compounds read low",0.922
same,normalized growth,"locus YLR262C, strain YPT6 (second series), active compounds read low",0.904
same,normalized growth,"locus YLR320W, strain mms22, active compounds read low",0.957
same,normalized growth,"locus YLR342W, strain FKS1, active compounds read low",0.943
same,normalized growth,"locus YLR357W, strain rsc2, active compounds read low",0.31 (active)
same,normalized growth,"locus YLR370C, strain arc18, active compounds read low",0.478 (active)
same,normalized growth,"locus YLR384C, strain iki3, active compounds read low",0.692 (active)
same,normalized growth,"locus YML120C, strain ndi1, active compounds read low",0.888 (active)
same,normalized growth,"locus YMR058W, strain fet3, active compounds read low",0.885 (active)
same,normalized growth,"locus YMR125W, strain sto1, active compounds read low",0.686 (active)
same,normalized growth,"locus YMR129W, active compounds read low",0.949
same,normalized growth,"locus YMR205C, strain PFK2, active compounds read low",1
same,normalized growth,"locus YMR231W, strain pep5, active compounds read low",0.734 (active)
same,normalized growth,"locus YNL071W, strain lat1, active compounds read low",0.89 (active)
same,normalized growth,"locus YNL183C, strain NPR1, active compounds read low",0.881
same,normalized growth,"locus YNL209W, strain ssb2, active compounds read low",0.796 (active)
same,normalized growth,"locus YNL248C, strain rpa49, active compounds read low",0.73 (active)
same,normalized growth,"locus YNL322C, strain KRE1 (second series), active compounds read low",0.942
same,normalized growth,"locus YNR049C, strain mso1, active compounds read low",0.94
same,normalized growth,"locus YOR001W, strain rrp6, active compounds read low",0.793 (active)
same,normalized growth,"locus YOR070C, strain gyp1, active compounds read low",0.962
same,normalized growth,"locus YOR080W, strain dia2, active compounds read low",0.776 (active)
same,normalized growth,"locus YOR083W, strain WHI5, active compounds read low",0.923
same,normalized growth,"locus YOR106W, strain vam3, active compounds read low",0.699 (active)
same,normalized growth,"locus YOR231W, strain MKK1, active compounds read low",0.87
same,normalized growth,"locus YOR265W, strain rbl2, active compounds read low",0.966
same,normalized growth,"locus YOR270C, strain vph1, active compounds read low",0.781
same,normalized growth,"locus YOR290C, strain snf2, active compounds read low",0.875
same,normalized growth,"locus YPL051W, strain arl3, active compounds read low",0.869 (active)
same,normalized growth,"locus YPL078C, strain atp4, active compounds read low",0.826 (active)
same,normalized growth,"locus YPL106C, strain sse1, active compounds read low",0.356 (active)
same,normalized growth,"locus YPL240C, strain hsp82, active compounds read low",0.924 (active)
same,normalized growth,"locus YPL256C, strain CLN2, active compounds read low",0.901
